A selection: hits, their analogues and other compounds. The true share with any hit is near 4.9%.
MPTP block: inhibitors of mitochondrial permeability transition pore; inhibition, % at 10 µM; 360,000 tested, 1.4% active; isolated mouse mitochondria, Ca2+ swelling absorbance, 30 min;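 active means inhibition of 50% or more, scaled per plate between neutral and stimulator controls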;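 further: 0% = DMSO wells given calcium and 100% = 1 mM EGTA wells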
Platelet DG rel: platelet dense granule release activity; inhibition, %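 (compounds screened at 7.5 µM in platelet-rich plasma)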; 300,000 tested, 0.22% active; human platelet-rich plasma, SFLLRN dense granule ATP release, luminescence; AID 1663;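 active means mean replicate score, as percent of positive control, at or above 50; inconclusive means mean below 50 but at least one replicate at or above 50; inactive means mean and every replicate below 50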
dFosB act-1: mouse delta FosB homodimer activation; P13346; 340,000 tested, 0.99% active; purified delta FosB, TAMRA-CDK5 oligo fluorescence polarization; percent of positive-control signal above neutral wells; AID 493131; activation, % at 25 µM;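 active means mean activation above about 17%, with every replicate also reaching it, limit read from the data, passing the limit was not always enough; inconclusive means only one of the two conditions met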
Target sequence (P13346 whole entry, looked up): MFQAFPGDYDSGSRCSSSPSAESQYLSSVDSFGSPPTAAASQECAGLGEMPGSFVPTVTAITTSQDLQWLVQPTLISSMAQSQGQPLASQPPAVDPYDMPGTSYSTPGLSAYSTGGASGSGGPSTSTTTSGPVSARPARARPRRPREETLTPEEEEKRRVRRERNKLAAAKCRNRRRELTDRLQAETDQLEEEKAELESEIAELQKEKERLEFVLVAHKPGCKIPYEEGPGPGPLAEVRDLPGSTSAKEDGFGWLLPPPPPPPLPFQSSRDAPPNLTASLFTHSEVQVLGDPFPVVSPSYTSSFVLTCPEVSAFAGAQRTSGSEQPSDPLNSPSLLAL
HSF-1 act: increases HSF-1 driven luciferase reporter signal. NIH3T3-HGL HSF-1 luciferase reporter, MG132, 8 h; 100% = twice DMSO control signal. activation, % at 9 µM. 300,000 tested, 1.7% active. AID 504408;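 active means mean replicate activation of at least 50% with a set share of replicates each reaching 50%; inconclusive means only one of those two conditions met; inactive means mean below 50% and too few replicates reaching it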;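 further: 0% = median of the neutral control wells and 100% = twice that signal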
HSP90 refold inh: HSP90 refolding inhibition in rabbit reticulocyte lysate; luciferase refolding luminescence, 3 h; inhibition, % at 5.6 µM; 290,000 tested, 0.91% active; AID 1789;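 active means inhibition above the screen-wide mean plus 3 SD, computed separately per campaign, cut at about 16% in these data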;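 further: 0% = DMSO wells and 100% = 60 µM geldanamycin wells; inhibitors lower the luminescence because luciferase stays unfolded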
HSF1 inh: HSF1 inhibition; NIH3T3-HGL HSE-luciferase, MG132-induced, luminescence 8 h; active compounds read low; activity change, negative = inhibition, % at 7.5 µM (by protocol); 300,000 tested, 0.77% active; AID 2098;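 active means more than half of replicate wells show activity change below -50%, luminescence cut by over half; inconclusive means some wells, but at most half, below -50%; inactive means no replicate well below -50%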;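 further: luciferase reports HSF-1 transcriptional activity via heat shock element; 0% = median of DMSO wells and -100% = zero luminescence signal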
dFosB act-2: enhances mouse delta FosB homodimer binding to DNA | 2,400 tested, under 10 active | shares compounds with dFosB act-1 | AID 588690 | purified delta FosB, TAMRA-CDK5 oligo fluorescence polarization; normalised: neutral wells 0, positive control 100 | activation, % at 24.9 µM;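 active means highest replicate activation at or above 34% and every replicate reaching that threshold; inconclusive means meets only one of the two criteria; inactive means meets neither criterion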;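 further: higher polarization means more probe DNA bound by delta FosB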
Active calls of the source: *; ? = inconclusive; nt = not tested or not shown.

SMILES	MPTP block	Platelet DG rel	dFosB act-1	HSF-1 act	HSP90 refold inh	HSF1 inh	dFosB act-2
CN1/C(=C/c2cccc[n+]2CCO)Sc2ccccc21	-0.5	3.6	-1.6	9.5	-1.7	9.4	nt
Cc1ccsc1C(C(=O)NC(C)(C)C)N(C(=O)c1csnn1)c1ccccc1 (configuration not stated)	-1.8	-6.3	-1.0	21.3	-1.6	9.9	nt
O=c1cc(CSc2nnc(Nc3ccccc3)s2)nc2sccn12	-1.9	nt	-4.2	nt	-0.6	nt	nt
Cc1ccc(C)c(Nc2nn3c(=O)c4ccc(C(=O)NCc5cccnc5)cc4nc3s2)c1	0.4	9.7	98.7*	-5.4	-2.1	-9.5	-1.4
CCCCCCCCOC(=O)c1nc(Cl)c(Cl)c(N)c1Cl	15.2	3.3	-0.1	-3.5	2.6	-5.5	nt
CC(=O)c1cccc(NC(=O)CN2CCN(Cc3ccccc3)CC2)c1	1.3	0.9	-14.6	-14.5	-0.4	-2.1	nt
CCN(CC)Cc1cc2[nH]c3c4ccc(Cl)cc4ncc3c2cc1OC	-0.5	-2.8	24.0*	-12.4	2.4	-5.9	5.9
CC(=O)N1CCCC(C)(C(=O)Nc2cccc(OC(C)C)c2)C1 (configuration not stated)	0.8	nt	nt	nt	nt	nt	nt
CC(C)c1ccc(NC(=O)CSc2nc3ncccc3[nH]2)cc1	3.7	-2.6	-16.4	43.7	-1.5	13.9	nt
O=C(CSc1n[nH]c(-c2ccc(S(=O)(=O)N3CCCCC3)cc2)n1)Nc1nccs1	8.9	-2.3	63.6*	-1.9	0.3	-1.7	5.1
COc1ccc(C(=O)Nc2cc(S(=O)(=O)N3CCCCC3)ccc2C)cc1	1.2	nt	nt	nt	nt	nt	nt
C=CCn1c(COc2ccccc2F)nnc1SCC(=O)Nc1cc(C)on1	0.7	5.7	18.4*	28.4	-0.4	-0.5	?
CCCCn1c(=O)[nH]c(=O)c2c1nc(CN1C(=O)c3ccccc3S1(=O)=O)n2CCC	-0.1	-0.2	-0.4	19.0	0.6	7.2	nt
Cc1[nH]nc2nc(SCC(=O)NC3CCCCC3)n(-c3ccc(Br)cc3)c(=N)c12	-0.8	-3.7	51.8*	21.9	1.1	4.4	1.0
Cc1ccccc1N1Cc2ccccc2C1=O	2.6	nt	nt	nt	nt	nt	nt
O=C(c1cc(-c2ccc(Cl)c(Cl)c2)on1)N1CCOCC1	-1.7	-9.3	50.2*	43.0	-2.5	24.1	-0.4
COc1ccc2nc(NC(=O)Cn3cnc4ccccc4c3=O)sc2c1	1.2	1.6	30.8*	5.3	-2.1	-0.9	2.4
CN(CC(=O)Nc1ccc(Cl)cc1)C(=O)CCc1nc2sc3c(c2c(=O)[nH]1)CCCC3	1.0	7.0	28.5*	-11.1	nt	2.2	0.7
COc1ccc2oc(=O)c(-c3cn4ccc(C)cc4n3)cc2c1	-0.6	0.0	26.2*	27.8	-2.1	11.7	4.5
CCN(CC)S(=O)(=O)c1ccc(OCC(=O)NC(=O)Cc2ccccc2)c([N+](=O)[O-])c1	0.5	nt	-4.1	nt	nt	nt	nt
O=C(c1ccc(=O)[nH]n1)N1CCN(S(=O)(=O)c2ccc(C(F)(F)F)cc2)CC1	1.4	nt	-6.0	nt	nt	nt	nt
Cn1c(=O)c2ncn(CC(=O)Nc3nc(-c4ccc(Cl)cc4)cs3)c2n(C)c1=O	-0.1	-5.4	24.4*	8.7	-0.1	-4.4	0.6
COCCNC(=O)C1(C)CCCN(Cc2ccc(-n3ccnc3)cc2)C1 (configuration not stated)	0.6	nt	nt	nt	nt	nt	nt
CC(=O)Nc1ccc(NC(=O)C2CCCN(c3nnc(-n4cccc4)s3)C2)cc1 (configuration not stated)	-3.3	9.8	30.6*	6.5	0.5	3.5	0.2
COCCN1C[C@@H](CO)O[C@@H](n2cnc3c(NCCN(C)C)ncnc32)C1	1.0	nt	nt	nt	nt	nt	nt
SMILES	MPTP block	Platelet DG rel	dFosB act-1	HSF-1 act	HSP90 refold inh	HSF1 inh	dFosB act-2
COc1ccc(-c2ccc(C(=O)NCc3cccs3)c3occc23)c(C)c1	0.1	nt	nt	nt	nt	nt	nt
O=C(CSc1nc2ccccc2c(=O)n1-c1ccc(Cl)cc1)c1ccco1	1.3	-4.1	52.8*	6.2	1.2	-3.6	3.2
O=C(NCC1CCCCC1)c1csc([C@@H]2C[C@H](O)[C@@H](CO)O2)n1	-1.3	nt	nt	nt	nt	nt	nt
Cc1noc(C(=O)Nc2ccc(F)c(Cl)c2)c1Cl	0.4	6.4	24.0*	22.5	-2.1	19.1	3.8
COc1ccc(CN2C[C@@H](CO)O[C@@H](n3cnc4c(N5CCOCC5)ncnc43)C2)cc1	-0.2	nt	nt	nt	nt	nt	nt
O=C(NCc1ccncc1)[C@@H]1CCCN1C(=O)[C@H]1CCCN1C(=O)c1c(F)cccc1F	-0.3	nt	nt	nt	nt	nt	nt
CCN(CC)c1nc2ccccc2n2cnnc12	1.7	-0.8	-3.0	-11.0	0.8	-8.9	nt
COc1cccc(Nc2nc(N)nc(-c3oc4ccccc4c3C)n2)c1	0.9	-1.6	59.6*	26.3	-1.7	17.0	0.4
O=C(Cn1nnc(-c2ccccc2Cl)n1)N/N=C/c1ccc2c(c1)OCO2	-0.4	1.2	23.6*	15.2	-1.1	-2.2	-1.0
CCCCNC(=O)Oc1c(Br)cc2sc(=O)oc2c1Br	nt	nt	nt	nt	0.9	nt	nt
COc1ccc(OC)c(NC(=O)C(C)OC(=O)c2cc3ccccc3[nH]2)c1 (configuration not stated)	0.1	nt	18.6*	nt	nt	nt	2.6
O=C(Nc1ccc2oc(-c3ccncc3)nc2c1)c1ccco1	-2.1	3.3	-36.0	19.9	-5.4	3.1	nt
O=C(CSc1nnc(NC2CC2)s1)NN1C(=O)NC2(CCCCC2)C1=O	-1.5	nt	2.5	nt	nt	nt	nt
COC(=O)C1=C/CCCN(C(c2ccccc2)c2ccccc2)/C=C\1C(=O)OC	-0.6	nt	nt	nt	nt	nt	nt
Cc1ccc2c(c1)-c1cc(C)ccc1C2=O	0.0	nt	3.4	nt	nt	nt	nt
CC(=O)Nc1ccc2c(c1)C(=O)N(c1cccc(C)c1)C2=O	1.2	-0.7	20.5*	-8.8	-3.2	5.1	3.9
CC(CCc1ccco1)NC(=O)CCc1nnc2ccc(NCc3ccccc3Cl)nn12 (configuration not stated)	-1.8	-5.7	22.5*	11.2	0.7	-1.3	0.5
O=C(Cn1nc(C(=O)O)c2ccccc2c1=O)Nc1cccc(S(=O)(=O)N2CCCCCC2)c1	5.6	nt	32.3*	nt	nt	nt	-0.9
COc1ccccc1NC(=O)CSc1nc2n[nH]c(C)c2c(=N)n1-c1ccccc1Cl	-0.9	-3.9	53.1*	60.1*	-3.0	26.2	-1.9
COc1ccc(Cl)cc1C(=O)NC(=S)Nc1cc(-c2nc3ccccc3[nH]2)ccc1C	3.2	0.0	36.2*	19.2	3.0	4.9	1.7
COc1ccc(/C=C2/C(=N)N3C(=NC2=O)Sc2cc(S(C)(=O)=O)ccc23)cc1OC	nt	0.7	nt	5.4	-4.7	-2.0	nt

Bioassay records: PubChem BioAssay, several laboratories
